Most compounds without a hit are left out; they make up all but 19% or so of the library.
S-ASM inh: human S-ASM enzyme inhibition | actives 0.006% (n = 340,000) | Potency, µM (doses to about 57.5 µM), without a hit: top-dose activity change, negative = inhibition, actives largely listed as inhibitors | placental ASM, HMU-PC fluorogenic substrate, 60 min | AID 504937; further: potency means the concentration at half of the fitted maximal effect
Target sequence (P17405 47-631 limits assumed): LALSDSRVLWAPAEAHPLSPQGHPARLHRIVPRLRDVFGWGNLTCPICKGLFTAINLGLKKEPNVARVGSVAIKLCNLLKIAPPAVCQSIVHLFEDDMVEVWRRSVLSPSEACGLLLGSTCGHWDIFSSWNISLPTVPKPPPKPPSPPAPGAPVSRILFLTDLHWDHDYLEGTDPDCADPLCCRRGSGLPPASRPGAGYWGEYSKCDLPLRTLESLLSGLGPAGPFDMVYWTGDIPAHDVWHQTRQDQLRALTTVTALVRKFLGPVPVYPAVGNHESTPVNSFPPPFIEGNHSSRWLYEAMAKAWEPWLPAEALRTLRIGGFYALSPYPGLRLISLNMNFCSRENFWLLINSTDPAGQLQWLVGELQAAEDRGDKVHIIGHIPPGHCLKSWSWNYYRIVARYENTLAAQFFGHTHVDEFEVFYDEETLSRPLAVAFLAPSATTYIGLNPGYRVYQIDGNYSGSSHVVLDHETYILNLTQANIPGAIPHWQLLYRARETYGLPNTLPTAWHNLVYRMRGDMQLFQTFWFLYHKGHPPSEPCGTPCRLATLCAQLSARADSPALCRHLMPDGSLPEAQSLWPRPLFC
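Human placenta-derived ASM preincubated with compound 10 min at room temperature, then reacted with 9 uM (final) fluorogenic HMU-PC substrate for 60 min at 37 C. Stop solution raises pH to 10; fluorescence read at Ex 386/Em 447 nm.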
TGFb SMAD3 inh: blocks TGF-b signaling; actives 1.2% (n = 410,000); Potency, µM (top dose mostly 46.1 µM), for the others: top-dose activity, negative = inhibition, usual class: inhibitors; HepG2 CAGA-GFP TGF-b/SMAD3 reporter, GFP fluorescence, 18 h; TGF-beta stimulated, 500 pg/mL final; further: potency means the concentration at half of the fitted maximal effect; on the % scale 0 is the no-effect control and ±100 the full control effect; nearly all actives have a fitted effect of over 65% in size
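Using HEPG2 CAGA-GFP reporter cells at 1000 cells/well, we pinned test compounds, stimulated with recombinant TGF-beta (500 pg/mL final) and measured total well GFP after 18 h.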
TDP1 cell CPT: DT40-hTDP1 cell growth loss with CPT; chicken DT40 Tdp1-/-;hTDP1 cells + 20 nM CPT, ATP luminescence, 48 h; AID 686979; actives 12% (n = 420,000); Potency, µM (top dose mostly 46.2 µM), for the others: at the top dose activity change, negative = growth inhibition, actives largely listed as inhibitors; further: potency means the concentration at half of the fitted maximal effect; on the % scale 0 is the no-effect control and ±100 the full control effect; nearly all actives have a fitted effect of over 55% in size
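Chicken DT40 Tdp1-/- cells stably complemented with human TDP1 were seeded at 400 cells/well in medium containing 20 nM camptothecin, exposed to pin-transferred compounds, and grown at 37 °C for at least 48 hr. Viability was read as ATP luminescence.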
IL1B secr inh: blocks inflammasome-driven IL-1 beta release; AID 743279; actives 4.7% (n = 360,000); activity change, % at 57.5 µM; THP-1 LPS/ATP IL-1B secretion, AlphaLISA, 16 h; stronger effect = lower value; in the data active means activity change below about -50%; inconclusive means mostly about -30% to -49%; further: on the % scale 0 is the no-effect control and ±100 the full control effect
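THP-1 cells pretreated 1 hr with compounds (up to 57.5 uM final), then stimulated with LPS (250 ng/mL final) plus ATP (1.25 mM final); secreted IL-1B measured by AlphaLISA after 16 hr, decreased signal indicating inhibition.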
DT40 TDP1 no CPT: qHTS for Inhibitors of human tyrosyl-DNA phosphodiesterase 1 (TDP1): qHTS in cells in absence of CPT; AID 686978, 2013; actives 15% (n = 420,000); Potency, µM (series often up to 46.2 µM), without a hit: at the highest dose activity change, negative = growth inhibition, actives largely listed as inhibitors; DT40 Tdp1-/- hTDP1 cells, no CPT, ATP luminescence, 48 h; further: potency means the concentration at half of the fitted maximal effect; on the % scale 0 is the no-effect control and ±100 the full control effect; nearly all actives have a fitted effect of over 55% in size
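Luminescent ATP content (CellTiter-Glo) served as the growth readout. Knockout chicken DT40 cells expressing human TDP1 were exposed to compounds without camptothecin for a minimum 48 hr at 37 °C.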
HepG2 tox: kills HepG2 cells in TGF-b inhibitor counter-screen; AID 588856; actives 0.76% (n = 410,000); Potency, µM (highest dose often 46.1 µM), for inactives: at the highest dose activity change, negative = cytotoxicity, most hits filed as cytotoxic; HepG2 CAGA-GFP viability, ATP luminescence, 18 h; further: potency means the concentration at half of the fitted maximal effect
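CellTiter-Glo luminescence gave cytotoxicity after 18 hours at 37 degrees C. The cells were HepG2 CAGA-GFP in 1% FBS DMEM, stimulated with 500 pg/mL TGF-beta after compound addition. %Activity was normalised to no-cell wells (complete cell-killing) and DMSO (no toxicity), and curves were fitted and classified.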
Active calls of the source: *; ? = inconclusive; / = no result given; [ ] = remark or other dose. Unless noted, the call rests on the fitted dose curve; in most records, active means well fitted curve in the direction sought with a large enough effect; inconclusive means small, poorly fitted or top-dose-only effect, or another doubt; inactive means no such curve, though single readings can be large; an effect the other way counts as inactive or inconclusive.

SMILES	S-ASM inh	TGFb SMAD3 inh	TDP1 cell CPT	IL1B secr inh	DT40 TDP1 no CPT	HepG2 tox
CCCCOC(=O)c1[nH]c2c(c1C)C(=O)CC(c1cc(OC)c(OC)c(OC)c1)C2 (stereo not given)	-13.1%	-20.0%	6.51µM*	4.2	5.17µM*	-26.5%
O=C(COC(=O)c1ccccc1C(=O)c1ccccc1)NCCc1ccc(Cl)cc1Cl	-5.2%	-14.8%	?	-85.3*	20.6µM*	-28.6%
O=C(Nc1ccc(-c2nc3ccccc3[nH]2)cc1)c1ccc2c(c1)OCO2	1.8%	7.94µM*	?	44.1	18.4µM*	8.91µM*
CCCCN(CCCC)C1=C(C(=O)c2ccccc2)N(C)S(=O)(=O)c2ccccc21	/	11.5%	?	/	?	-21.0%
COc1ccc(OC)c(NC(=O)c2ccc3c(c2)c(C)c(C)n3Cc2ccc(F)cc2)c1	/	?	?	/	20.6µM*	-37.3%
COc1ccc(-c2nnc(NC(=O)c3cc(Cl)ccc3Cl)o2)cc1	2.5%	-27.2%	16.4µM*	30.5	?	-6.6%
CCOC(=O)c1ccccc1NC(=O)CN1C(=O)CC(c2ccccc2)Sc2ccccc21 (stereo not given)	/	-13.3%	/	/	/	-1.8%
O=C(NCCCN1CCOCC1)c1ccc2nc(Cc3cccc(Cl)c3)oc2c1	/	5.2%	-20.7%	-1.6	-22.5%	-26.4%
CCOC(=O)CC(=O)COc1nc2cc3c(nc2o1)CCCC3	77.7%	-2.2%	1.0%	-3.1	-2.3%	6.6%
O=C(c1ccc(Cl)c(Cl)c1)N1CCC(=O)N(C(COCc2cccc(Cl)c2)Cc2ccccc2)CC1 (stereo not given)	-3.1%	?	?	-67.6*	?	-7.2%
O=C(NCc1ccccc1C(F)(F)F)c1cccc2c1C(=O)c1ccc(N3CCC(N4CCCCC4)CC3)cc1S2(=O)=O	/	-7.9%	2.31µM*	-103.4*	3.66µM*	-40.6%
COc1ccc(-c2cn(-c3ccc(OC)cc3)c3[n+]2-c2ccccc2CC3)cc1	-0.1%	?	0.259µM*	-59.2*	0.206µM*	-22.1%
Cc1ccc(NC(=O)N2CCCC2C(=O)Nc2c(C)cc(C)cc2C)cc1 (stereo not given)	4.6%	-5.3%	-1.0%	29.0	-12.1%	-5.5%
CCOc1ccc(NC(=O)c2c(NC(=O)CN3CCCC3)sc3c2CCC3)cc1	-3.4%	18.3%	?	6.8	11.6µM*	12.3%
COc1ccc([N+](=O)[O-])cc1-n1cnnn1	1.9%	-16.0%	12.5%	7.1	1.3%	7.0%
COc1ccc(CN2C(=O)/C(=C/c3ccncc3)SC2=S)cc1	-20.8%	?	23.1µM*	-82.2*	9.2µM*	-19.8%
Cc1c(C(=O)OCc2nc3ccsc3c(=O)[nH]2)oc2ccccc12	-2.2%	-3.1%	-21.2%	6.5	-4.5%	-0.1%
Cc1cccc(S(=O)(=O)Nc2ccc(-c3cn4ccccc4n3)cc2)c1	1.2%	-1.0%	-3.4%	-17.2	-26.8%	3.8%
CCC(C)[C@H]1CNC(=O)C(=O)N1CCCCC1CCCCC1 (stereo not given in full)	/	/	-24.2%	-2.2	-27.5%	/
CSc1ccccc1OCc1cc(C(=O)N2CCc3[nH]cnc3C2c2ccccn2)no1 (stereo not given)	0.4%	0.0%	-14.4%	-15.2	2.91µM*	-36.2%
Cc1cccc(C)c1OCc1cc(C(=O)N2CCCC2c2nonc2C)no1 (stereo not given)	-2.4%	-13.6%	?	-19.6	?	-13.4%
C/C(O)=c1/ccc2cccc3nc(C)nc1c23	173.8%	-0.2%	?	-52.7*	?	-0.6%
Cc1cccc(OCC(=O)Nc2ccc(Cl)c(-c3nc4ccccc4[nH]3)c2)c1	/	?	?	/	?	-9.4%
